One molecule from PubChem BioAssay AID651707 (NMMLSC, 2012) can be followed below.

Structures are written as SMILES. Hit rate of the full screen: of about 2,300 compounds, about 170 (7.4%) were called active.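 The calls were made as follows: active = over 5% cells positive for green fluorescent reporter, or over 2% positive for both it and APC stain; inactive = the rest, inconclusive results apart.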 The sample as a whole holds a higher share of actives than the screen did.

This test in a line: intrinsic compound fluorescence in ER-HoxA9 progenitors, confirmation, artefact control for AML myeloid differentiation project, cell-based, flow cytometry, GFP/APC, Cherry Pick01 (AID 651707).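 Also: range taken on the double positive population between DMSO and positive control.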 Particulars: no estrogen, GFP autofluorescence flow cytometry, active compounds read high. Background: In flow cytometry, cells or beads pass a laser one at a time.
For the molecule `CC/C(=N\NC(=O)c1ccccc1O)c1c(O)n(Cc2ccccc2)c(=O)[nH]c1=O`, the fluorescence response was 5.1% (active).
